Laboratory results: PubChem BioAssay (NCI)
This is part of a sample that, as a whole, favours compounds with a hit. Of some 83,000 tested, about 20% had one in any assay.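 96-well plates, one dose, 48 hours. Percent growth reported; active if below 10.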 A number with no mark means an inactive call. The source made the active and inactive calls.

What follows are compounds tested on MDA-MB-468 breast (assay: NCI-60 one-dose screen, 48 h (100 = growth as untreated, 0 = no growth, -100 = all killed)). Conditions: 10 µM unless noted.

Row | SMILES | growth
1 | O=[N+]([O-])c1ccccc1/C=N\NC(=S)N/N=C/c1ccccc1[N+](=O)[O-] | 30.7%
2 | N#Cc1c(-c2cccs2)cc(-c2cnccn2)nc1SCC(=O)c1ccc(F)cc1 | 101%
3 | COCCNC1=C(Cl)C(=O)c2ccccc2C1=O | 76.8%
4 | COc1ccc(CN2C(=O)/C(=C\C(=O)c3ccc(OCCN4CCCCC4)cc3)c3ccccc32)cc1 | 53.3%
5 | CCOC(=O)c1sc2nc(-c3cccc(OC)c3)nc(N3CCOCC3)c2c1C | 81.2%
6 | CCCCCCCCCCCC(=O)[O][Sn]([CH2]CCC)([CH2]CCC)[CH2]CCC | -79.4% (active)
7 | CNCCOc1nc2c3cnccc3cc(-c3cc(OC)c(OC)c(OC)c3)c2c2ccncc12 | -43.2% (active)
8 | O=C(Nc1ccc(N=Cc2ccccc2O)cc1)NC1C=c2ccccc2=CC1 (stereo unspecified) | 87.1%
9 | C#CCn1c(C)cc(C)c(C#N)c1=O | 132%
10 | COc1ccc(/C=C/C(=O)c2ccc(OC)c(OC)c2)cc1O | 65.6%
11 | COc1ccc(/C=C(\C#N)C(=O)Nc2cccc(Nc3nc(SC)nc(-c4cccc([N+](=O)[O-])c4)c3C#N)c2)cc1OC | 106%
